Test results taken from PubChem BioAssay AID757 (NMMLSC, 2007).
Hit rate of the full screen: of about 190,000 compounds, about 520 (0.27%) were called active. Another 2% or so got no clear call; they are omitted.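 Rule for the calls: active = GTP binding activity at least 20 points away from the 100% control level, either lower or higher; inconclusive = compound flagged as likely green fluorescent, judged across all proteins; inactive = the rest.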 For the sample, actives were picked, then their nearest neighbours and some compounds at random.

Molecular target: Ras-related C3 botulinum toxin substrate 1 (Homo sapiens) (UniProt P63000)
Assay: compounds altering fluorescent GTP loading on wildtype Rac1 – biochemical, GST-Rac1 beads, flow cytometry, multiplex, primary screen (AID 757)
Details: at 10 µM, actives lie on both sides, 0 = cold GTP competed, 100 = untreated

| SMILES | GTP binding activity (% of control) |
| --- | --- |
| O=C(/C=C\c1cn(-c2ccccc2)nc1-c1cccs1)N1CCOCC1 | 106% (inactive) |
| O=C(c1ccc(F)cc1)N1CCCC(c2nc(-c3cccs3)no2)C1 (centres undefined) | 99% (inactive) |
| CCOC(=O)CCCN1CC(O)=C(c2nc3ccccc3s2)C1=N | 102% (inactive) |
| CCOC(=O)c1sc(-c2cccc([N+](=O)[O-])c2)cc1N | 101% (inactive) |
| Cc1ccc(NC(=O)CSc2nnc(CNC(=O)c3ccccc3F)o2)cc1 | 92% (inactive) |
| O=C(c1ccc(N2CCOCC2)c([N+](=O)[O-])c1)N1CCN(S(=O)(=O)c2cccs2)CC1 | 96% (inactive) |
| COc1ccc(-n2c(O)c(C=NCC(c3ccco3)N3CCCC3)c3ccccc3c2=O)cc1OC (centres undefined) | 102% (inactive) |
| O=C(/C=C/c1ccccc1Cl)Nc1ccc(S(=O)(=O)Nc2ncccn2)cc1 | 100% (inactive) |
| O=C(O)/C=C/c1cn(-c2ccccc2)nc1-c1cccs1 | 94% (inactive) |
| COc1cccc(-n2c(=S)sc3c(=O)n(-c4ccccc4OC)c(SCC4OCCO4)nc32)c1 | 100% (inactive) |
| CCCCCc1nnc(NC(=O)c2ccc(=O)n(C)n2)s1 | 101% (inactive) |
| COc1cc(/C=N/Nc2ccc(C)cc2)cc(Br)c1O | 97% (inactive) |
| CC(=O)c1c(C)[nH]c(C(=O)Nc2cc(S(=O)(=O)N(C)C)ccc2C)c1C | 97% (inactive) |
| CC(=O)NCCC(=O)Nc1cc(S(=O)(=O)N2CCOCC2)ccc1N1CCOCC1 | 100% (inactive) |
| O=C(CCC(=O)NNc1nc2ccccc2c2nc(-c3ccccc3)nn12)NCCCN1CCCC1=O | 96% (inactive) |
| COc1ccc(N2CCN(C(=O)C3CCN(S(=O)(=O)c4ccc(C)cc4)CC3)CC2)cc1 | 101% (inactive) |
| Cc1noc(C)c1CCC(=O)O | 97% (inactive) |
| O=C(NNC(=S)Nc1ccccc1)c1cccc(S(=O)(=O)N2CCOCC2)c1 | 96% (inactive) |
| COc1ccc(NC(=O)c2c(SC)nsc2SC)cc1 | 110% (inactive) |
| COc1ccc(CC(NC(C)=O)C(=O)NC2CCN(C(=O)C3CC3)CC2)cc1OC (centres undefined) | 101% (inactive) |
| CC(C)(C)NC(=O)NC(=O)COC(=O)Cc1ccc(Cl)cc1Cl | 101% (inactive) |
| Cc1ccc(CSc2nc3[nH]ncc3c(=O)[nH]2)cc1 | 77% (active) |

| SMILES | GTP binding activity (% of control) |
| --- | --- |
| Cc1nc(-c2ccccc2)sc1C(=O)/C=C/N(C)C | 96% (inactive) |
| O=S(=O)(Nc1ccccn1)c1cccc(S(=O)(=O)c2ccc(Cl)cc2)c1 | 97% (inactive) |
| CN(C)S(=O)(=O)c1ccc(NC(=O)N2CCOCC2)cc1 | 100% (inactive) |
| O=C1c2oc3ccc(Br)cc3c(=O)c2C(c2cccc(F)c2)N1CCO (centres undefined) | 123% [activator] (active) |
| CCC/C(O)=C1\C(=O)CC(C)(C)CC1=Nc1ccccc1OC | 125% [activator] (active) |
| CCN(CCCNC(=O)CCn1c(=O)[nH]c2ccsc2c1=O)c1ccccc1 | 99% (inactive) |
| Cc1cc(OCCCN2CCN(Cc3ccccc3)CC2)ccc1[N+](=O)[O-] | 85% (inactive) |
| N#Cc1ccc(CSc2nnc3ccccn23)cc1 | 104% (inactive) |
| CC(C)C(C)(C#N)NC(=O)CSc1nncn1-c1ccccc1 (centres undefined) | 104% (inactive) |
| COc1ccc(S(=O)(=O)N2CCOCC2)cc1C(=O)Nc1nc2ccccc2s1 | 75% (active) |
| O=C(NCC(=O)N(CC1CCCO1)C(C(=O)NC1CCCCC1)c1ccccc1)c1ccco1 (centres undefined) | 103% (inactive) |
| COCCn1c(C)cc(C(=O)CSc2nc3ccccc3c(=O)n2C(C)COC)c1C (centres undefined) | 97% (inactive) |
| O=C(CSc1ccccc1F)NC1CCS(=O)(=O)C1 (centres undefined) | 96% (inactive) |
| COc1cc(C=O)c(Br)cc1OCC(=O)NCc1ccccc1 | 97% (inactive) |
| CC(NC(=O)COC(=O)c1ccc2c(c1)OCO2)c1ccccc1 (centres undefined) | 101% (inactive) |
| CCN(CC(=O)NCc1cccs1)C(=O)c1ccccc1F | 98% (inactive) |
| O=C(NCCCN1CCOCC1)c1ccccc1NS(=O)(=O)c1ccc(Br)cc1 | 100% (inactive) |
| CCc1ccc(Oc2nc([N+](=O)[O-])nn2C)cc1 | 98% (inactive) |
| Cc1csc(CN(C)C(=O)CC2C(=O)NCCN2CC(C)(C)C)n1 (centres undefined) | 98% (inactive) |
| CC(C)OC(=O)Cn1nc(C(F)(F)F)c2c1CCCC2 | 93% (inactive) |
| CC(Oc1ccc(Br)cc1Br)C(=O)NC1CCCC1 (centres undefined) | 96% (inactive) |
| Cc1ccc(CCCOC(=O)C[N+]2(C)CCCCC2)cc1 | 100% (inactive) |

| SMILES | GTP binding activity (% of control) |
| --- | --- |
| CCn1ccnc1CN(C)Cc1nc(-c2ccc3c(c2)OCO3)no1 | 99% (inactive) |
| CCC1CO/C(=C(\C(=C(Cl)Cl)N2CCOCC2)[N+](=O)[O-])N1 (centres undefined) | 101% (inactive) |
| COc1cc(COCC(O)CN2CCN(Cc3ccc4c(c3)OCO4)CC2)cc(OC)c1OC (centres undefined) | 102% (inactive) |
| COc1cc(C(=S)NCc2ccccc2)cc(Br)c1O | 79% (active) |
| CCOC(=O)CSC1=N/C(=C/c2ccc(-n3cncn3)cc2)C(=O)N1C(C)=O | 96% (inactive) |
| C/C(=N\OC(=O)c1ccccc1)c1c(C)nc2cc(C)ccn12 | 85% (inactive) |
| CCc1ccc(C(=O)OCC(=O)NCC(F)(F)F)cc1 | 98% (inactive) |
| COc1ccc(NC(=O)c2cc3nc(-c4ccccc4)cc(C)n3n2)cc1OC | 78% (active) |
| CCOC(=O)c1ccc(NC(=S)N2CCCC2)cc1 | 96% (inactive) |
| COc1ccccc1NC(=O)CCSc1nnc(-c2ccc(O)cc2)o1 | 95% (inactive) |
| COC(=O)c1cc2nc(-c3ccccc3)cc(C(F)(F)F)n2n1 | 99% (inactive) |
| CSc1ncccc1C(=O)NC1CCCCCC1 | 99% (inactive) |
| CC1(C)OC(=O)C(=CNC(CO)C(=O)O)C(=O)O1 (centres undefined) | 100% (inactive) |
| CCn1c(CSc2nc(C)cc(C)n2)nnc1SCC(N)=O | 95% (inactive) |
| CS(=O)(=O)N(CC(=O)N1CCCC1)Cc1ccccc1 | 106% (inactive) |
| CCc1ccccc1NC(=O)CN(c1ccc(OC)cc1OC)S(=O)(=O)c1ccccc1[N+](=O)[O-] | 100% (inactive) |
| O=C(NCCCn1ccnc1)C(=O)c1cn(CC(=O)N2CCCCCC2)c2ccccc12 | 100% (inactive) |
| CCC(CC)c1nnc(NC(=O)c2nn(C)c(=O)c3ccccc23)s1 | 96% (inactive) |
| CN(CCN1CCOCC1)Cc1nc(-c2ccc3c(c2)OCO3)no1 | 98% (inactive) |
| CC(=O)Cn1ncc(N2CCOCC2)c(Br)c1=O | 95% (inactive) |
